# Values without a mark were called inactive.
# Legend:
# [1] = test system: Schistosoma mansoni schistosomula (NMRI); assay: phenotypic severity score (0-4); higher = more antischistosomal effect, active = 2 or more; details: 10 µM
# [2] = test system: Schistosoma mansoni schistosomula (Liberian); assay: drug effect (1 - score/DMSO control score) (fraction); higher = more antischistosomal effect, active = 0.5 or more; extreme values may be limits of the assay; details: 10 µM
# How it was run: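 Liberian-strain Schistosoma mansoni schistosomula, mechanically transformed from cercariae and pre-incubated at least 12 h, were exposed in duplicate (50 per well, flat-bottom 96-well plates) to 10 µM compound in Medium 199 with 5% FCS at 37 °C, 5% CO2, with 0.1% DMSO control wells. Wells were scored visually (10×) at 24, 48 and 72 h on a quarter-point scale from 3 (normal) to 0 (dead). Drug effect was derived from the mean test-well score relative to the mean DMSO-control score. Negative values were set to zero, and plates were valid only if control wells averaged at least 2.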
# 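For phenotypic severity score (0-4) in this document: visual microscopic scoring of shape, motility and density changes versus 0.5% DMSO solvent controls, one point per descriptor, degeneracy or death scored 4, mean of duplicate wells.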
SMILES,phenotypic severity score ([1]; 24 h),phenotypic severity score ([1]; 48 h),phenotypic severity score ([1]; 72 h),drug effect ([2]; 24 h),drug effect ([2]; 48 h),drug effect ([2]; 72 h)
O=C(NC1CCN(c2ccnc3ccccc23)C1)c1cccc(C(F)(F)F)c1 (configuration not stated),0,0,0,0.135,0.556 (active),0.938 (active)
CCCNC(=O)N1CCC2(CC1)CC(=O)c1cc(C)ccc1O2,0,0,0,0.1,0.15,0.111
CCCCCCCCCCCCCCCCOP(=O)([O-])OCC[N+](C)(C)C,0,0,0,0.05,0.243,0.273
CC(=O)Oc1ccccc1C(=O)Nc1ncc([N+](=O)[O-])s1,2 (active),4 (active),4 (active),0.2,0.297,0.556 (active)
COc1ccc(Nc2ccccc2NC(=O)c2ccc(O)nc2)cc1,0,0,0,0.182,0.45,0.4
NS(=O)(=O)c1cccc(-c2ccc3ncc(N4CCOCC4)nc3c2)c1,0,0,0,0.15,0.189,0.455
Cc1ccc2c(c1C)NC(=O)C21NN=C(c2ccccc2)S1 (configuration not stated),2 (active),0,0,< 0,0.135,0.222
c1ccc(Oc2ccc(-c3cc(N4CCNCC4)[nH]n3)cc2)cc1,2 (active),2 (active),2 (active),0.05,0.15,0.444
CCCn1c(CNc2ccccc2O)nc2ccccc21,0,0,0,0.136,0.2,0.182
Cc1ncc(-c2ccnc(Nc3ccc(S(C)(=O)=O)cc3)n2)n1C(C)C,0,0,0,0.15,0.135,0.167
O=S(=O)(c1ccc(Cl)cc1)N1CCN(C(=S)NCc2ccco2)CC1,1,0,0,0.05,0.0811,0.111
O=C(NC1CC1)c1ccc(CSCc2ccccc2Cl)o1,1,0,1,0.405,0.444,0.562 (active)
CC(C)(C)n1nc(-c2ccccc2)c2c(N)ncnc21,1,0,0,0.182,0.2,0.127
COc1cccc(OCC(=O)c2ccc(Br)cc2)c1,0,0,0,0.182,0.2,0.127
CC(=O)NC[C@@H]1CN(c2ccc(N3CCOCC3)c(F)c2)C(=O)O1,0,0,0,0.227,0.2,0.182
O=C(Nc1ccc(N2CCNCC2)cc1)c1ccn2ncc(-c3cccc(Cl)c3)c2n1,2 (active),4 (active),4 (active),0.73 (active),0.778 (active),0.938 (active)
CN1CCN(c2nccc3nc(-c4ccc(F)c(F)c4)[nH]c23)CC1,0,0,0,< 0,0.1,0.167
O=C(OCc1ccccc1)N1CCC(c2cc(-c3ccncc3)c(-c3ccc(F)cc3)[nH]2)CC1,0,0,0,0.1,0.222,0.188
COc1cccc(-c2nc3c(N4CCCC4)cccc3n2CC2CCCN2)n1 (configuration not stated),4 (active),4 (active),4 (active),0.35,0.778 (active),0.75 (active)
CCCCc1ccc(NC(=O)Nc2ccc(O[C@H]3CCCC[C@@H]3N(C)c3ccccc3)c(F)c2)cc1,0,0,0,0.111,0.312,0.875 (active)
Nc1nccc2ccc(-c3ccc4nccn4c3)cc12,4 (active),4 (active),4 (active),0.568 (active),0.778 (active),0.75 (active)
COc1ccc(-c2onc(C(F)(F)F)c2-c2ccc(Cl)cc2)c(O)c1,0,0,0,0.15,0.167,0.188
Cc1cc(C(=O)Nc2cnn(Cc3ccc(Cl)cc3Cl)c2)no1,0,0,0,0.182,0.1,0.127

SMILES,phenotypic severity score ([1]; 24 h),phenotypic severity score ([1]; 48 h),phenotypic severity score ([1]; 72 h),drug effect ([2]; 24 h),drug effect ([2]; 48 h),drug effect ([2]; 72 h)
COc1ccc(C2CC(c3cccs3)=NN2C(=O)c2ccco2)cc1OC (configuration not stated),0,0,0,0.1,0.135,0.167
Nc1ccc2ncnc(Nc3ccc(OCc4cccc(F)c4)c(Cl)c3)c2c1,4 (active),4 (active),4 (active),0.3,0.622 (active),0.879 (active)
Clc1ccc(CN2CCN(C3=NCCN3)CC2)cc1Cl,1,0,0,0.1,0.0556,0.125
N#Cc1ccc(-c2ccc(OCC(N)=O)cc2)cc1,0,1,0,0.182,0.2,0.127
COc1ccc(C2=NN(C3CCCCCC3)C(=O)C2(C)C)cc1OCc1ccccn1,–,–,–,0.273,0.4,0.4
O=C(NC1CCCCC1)N1CCN(Cc2ccc3c(c2)OCO3)CC1,0,0,0,0.0455,0.2,0.127
C[C@H](C(N)=O)N1CCCC[C@@H]1c1ccc(OCc2cccc(F)c2)cc1,0,0,0,0.2,0.444,0.5 (active)
COC(=O)Nc1nc2cc(C(=O)c3ccccc3)ccc2[nH]1,0,0,0,0.15,0.189,0.278
CC(C)N=c1cc2n(-c3ccc(Cl)cc3)c3ccccc3nc-2cc1Nc1ccc(Cl)cc1,4 (active),4 (active),4 (active),1 (active),1 (active),1 (active)
NCCCC(N)(C(=O)O)C(F)F (configuration not stated),0,0,0,0.15,0.135,0.222
Cc1nn2c(=O)c3c([nH]c2c1-c1ccc(Cl)cc1)CCCC3,0,0,0,0.136,0.2,0.127
Brc1cncc(-c2cc(NCCCn3ccnc3)nc(-c3ccccc3)n2)c1,1,4 (active),4 (active),0.273,0.65 (active),0.673 (active)
CC(C(=O)Nc1ccc2oc(-c3ccncc3)nc2c1)c1ccccc1 (configuration not stated),1,0,0,0.182,0.35,0.345
CC(C)(C)OC(=O)N1CCN(c2cc(-c3ccc(Oc4ccccc4)cc3)n[nH]2)CC1,0,0,0,0.0526,0.167,0.25
OC[C@H]1O[C@@H](n2c3ccc(Cl)cc3c3c(-c4cc5ccccc5o4)ncnc32)C(O)[C@H]1O (some centres not stated),0,0,0,0.158,0.111,< 0
N=C(N)Nc1ccc(-c2ccc(-c3ccc(NC(=N)N)cc3Cl)o2)c(Cl)c1,0,0,0,0.0526,0.111,0.125
Cc1cccc(-c2nc(Nc3ccncn3)c3sccc3n2)n1,1,3 (active),4 (active),0.405,0.667 (active),0.75 (active)
CC(C)(C)c1cc(C(=O)N2CCN(c3nccnc3C#N)CC2)n(Cc2ccccc2)n1,0,0,1,< 0,0.027,0.0303
c1ccc(Oc2ccc(-c3cncc(-c4ccc5[nH]ccc5c4)n3)cc2)cc1,0,0,2 (active),0.6 (active),1 (active),1 (active)
NS(=O)(=O)c1cncc(-c2ccc3nccc(-c4cn[nH]c4)c3n2)c1,0,0,0,0.135,0.111,0.312
COC(=O)C1=C(C)NC(C)=C(C(=O)OC(C)C)C1c1cccc2nonc12 (configuration not stated),2 (active),0,0,0.15,0.189,0.111
Cc1cc(OCC(=O)Nc2ccc(C(C)C)cc2)n(C)c(=O)c1C#N,0,0,0,0.1,0.0556,< 0
